{"source": "PubChem BioAssay (NCI)", "note": "This is part of a sample that, as a whole, favours compounds with a hit. Of some 79,000 tested, about 15% had one in any assay. Unmarked numbers belong to inactive results. The source made the active and inactive calls. Cut-off read from the data, not from the text of the source: active = growth inhibition above about 70%; inactive = the rest.", "data": [{"test": "NCI Yeast Anticancer Drug Screen. Data for the sgs1 mgt1 strain (AID 161);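 note: 0% = growth of cultures given vehicle only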", "conditions": "S. cerevisiae sgs1 mgt1 strain, at 50.0 µM, stronger effect = higher value", "summary_of_the_method": "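Compounds are added to genetically altered yeast, and growth is compared with cultures given vehicle alone to give percent inhibition.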", "values": [{"compound": "Cc1ccc(-c2nnc(C)o2)cc1", "growth inhibition": "-7.85%"}, {"compound": "CCCCCCCCOCCS(=O)(=O)O", "growth inhibition": "-0.15%"}, {"compound": "CC(=O)NC(CSC1=C2NC(=O)\\C=C/C=C/C=C\\C(C)C(O)CC(=O)/C(C)=C\\CC(O)/C=C/C(C)C(O)C(C)C=C(C)C(=O)c3c(O)c(C)cc(c3C1=O)C2=O)C(=O)O", "note": "(stereo not given)", "growth inhibition": "36.6%"}, {"compound": "Cc1ccc(S(=O)(=O)Nc2ccc3nc(C)oc3c2)cc1", "growth inhibition": "44.1%"}, {"compound": "CC(NC(=O)NCCCl)c1cccc2ccccc12", "note": "(stereo not given)", "growth inhibition": "-2.4%"}, {"compound": "CN(C)C(=S)Oc1ccc([N+](C)(C)C)cc1", "growth inhibition": "2.5%"}, {"compound": "CSc1cc(/C=C/c2ccccc2)ccc1N", "growth inhibition": "-9.45%"}, {"compound": "Cc1ccc(N=Cc2ccc(C(N)=S)cc2)cc1", "growth inhibition": "1.45%"}, {"compound": "CC(NC(=O)CN)C(=O)O", "note": "(stereo not given)", "growth inhibition": "-8.45%"}, {"compound": "NC1CCCCC1N.O=NN1CCCCCC1(P(=O)([O-])[O-])P(=O)([O-])[O-].[Na+].[Pt+2]", "growth inhibition": "-14.6%"}, {"compound": "Clc1ccc2cc(Cl)c3ccccc3c2c1", "growth inhibition": "-16.4%"}, {"compound": "CC1(C)OC2OC(C3CC3)C(O)C2O1", "note": "(stereo not given)", "growth inhibition": "3%"}, {"compound": "CCOC(=O)NCc1cccc2ccccc12", "growth inhibition": "-10.3%"}, {"compound": "CCOC(=O)/C=C/n1c2ccccc2c(=O)c2cc(OC)ccc21", "growth inhibition": "-18.8%"}, {"compound": "OC(C/C(=N\\Nc1ccccc1)c1ccc(F)cc1)(C(F)(F)F)C(F)(F)F", "growth inhibition": "98.5% (active)"}, {"compound": "O=C(O)CCCCC1CCCC1", "growth inhibition": "12.2%"}, {"compound": "COc1cccc(CCC(=O)O)c1", "growth inhibition": "-21.6%"}, {"compound": "Cc1ccc(N=C=C(c2ccc(Cl)cc2)c2ccc(Cl)cc2)cc1", "growth inhibition": "70.8% (active)"}, {"compound": "CCC1NC(N=Nc2ccc([N+](=O)[O-])cc2)(P(=O)(OC(C)C)OC(C)C)OC1=O", "note": "(stereo not given)", "growth inhibition": "16.1%"}, {"compound": "CC1CSC(=S)N1C(=O)N1C(=S)SCC1C", "note": "(stereo not given)", "growth inhibition": "-52.9%"}, {"compound": "CCCC(=O)N(CC)CC", "growth inhibition": "-0.8%"}, {"compound": "O=C(O)c1cccc2c1C1CCC2c2cccc(C(=O)O)c21", "growth inhibition": "15.6%"}, {"compound": "C(=C(c1ccccc1)c1ccccc1)=C(c1ccccc1)c1ccccc1", "growth inhibition": "24.6%"}, {"compound": "CC(=O)Oc1cc(Oc2c(OC(C)=O)cc(Oc3c(OC(C)=O)cc(OC(C)=O)c(OC(C)=O)c3OC(C)=O)cc2OC(C)=O)cc(OC(C)=O)c1OC(C)=O", "growth inhibition": "13.2%"}, {"compound": "NC(=O)NC(NC(=O)NC(NC(N)=O)c1ccco1)c1ccco1", "note": "(stereo not given)", "growth inhibition": "10.7%"}, {"compound": "Clc1nc(Cl)c2ncn(C3CCCO3)c2n1", "note": "(stereo not given)", "growth inhibition": "14.7%"}, {"compound": "COC(=O)C1CCCCC1C(=O)OC", "note": "(stereo not given)", "growth inhibition": "0.85%"}, {"compound": "CC(C)(C)NO", "growth inhibition": "7.65%"}, {"compound": "CN1CCN(CCN2C(=O)c3ccccc3C2=O)CC1", "growth inhibition": "-10.5%"}, {"compound": "COc1cc2ccc3c4cc(OC)c(OCc5ccccc5)cc4cnc3c2cc1OC", "growth inhibition": "4.9%"}, {"compound": "Cc1ccc(O)c(C(=O)c2ccc(Cl)c(Cl)c2)c1", "growth inhibition": "54.2%"}, {"compound": "CC(C)c1sc([S-])n[n+]1-c1ccccc1", "growth inhibition": "-9.5%"}, {"compound": "Cc1cc(C)[n+](C)c(/C=C/c2ccc([N+](=O)[O-])cc2)n1", "growth inhibition": "15.6%"}, {"compound": "COc1ccc(NC(C)=O)cc1Br", "growth inhibition": "-11.1%"}, {"compound": "Nc1nc(N)nc(-c2ccccc2NC(=O)c2ccccc2N)n1", "growth inhibition": "-0.25%"}, {"compound": "CN(C)CCCN(c1nc2cc(Cl)ccc2o1)c1nc2cc(Cl)ccc2o1", "growth inhibition": "36.1%"}, {"compound": "CC(C)=CCCC(C)C=O", "note": "(stereo not given)", "growth inhibition": "-19.4%"}, {"compound": "COc1ccc(Cc2coc3ccccc3c2=O)cc1", "growth inhibition": "13.7%"}, {"compound": "O=C(NCCCl)Nc1cccc2c1CCC2", "growth inhibition": "-9.5%"}, {"compound": "COc1cccc(C2c3cc4c(cc3OC(C)(O)C2C)OCO4)c1OC", "note": "(stereo not given)", "growth inhibition": "39.5%"}]}, {"test": "NCI Yeast Anticancer Drug Screen. Data for the cln2 rad14 strain (AID 165);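 note: 0% = growth equal to vehicle treated cultures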", "conditions": "S. cerevisiae cln2 rad14 strain, at 50.0 µM, stronger effect = higher value", "summary_of_the_method": "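Readout is yeast growth inhibition versus vehicle-treated controls, using a strain with cln2 and rad14 alterations exposed to compound.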", "values": [{"compound": "Cc1ccc(-c2nnc(C)o2)cc1", "growth inhibition": "-35.6%"}, {"compound": "CCCCCCCCOCCS(=O)(=O)O", "growth inhibition": "-22.6%"}, {"compound": "CC(=O)NC(CSC1=C2NC(=O)\\C=C/C=C/C=C\\C(C)C(O)CC(=O)/C(C)=C\\CC(O)/C=C/C(C)C(O)C(C)C=C(C)C(=O)c3c(O)c(C)cc(c3C1=O)C2=O)C(=O)O", "note": "(stereo not given)", "growth inhibition": "23.3%"}, {"compound": "Cc1ccc(S(=O)(=O)Nc2ccc3nc(C)oc3c2)cc1", "growth inhibition": "14.7%"}, {"compound": "CC(NC(=O)NCCCl)c1cccc2ccccc12", "note": "(stereo not given)", "growth inhibition": "44.2%"}, {"compound": "CN(C)C(=S)Oc1ccc([N+](C)(C)C)cc1", "growth inhibition": "-4.6%"}, {"compound": "CSc1cc(/C=C/c2ccccc2)ccc1N", "growth inhibition": "-33.5%"}, {"compound": "Cc1ccc(N=Cc2ccc(C(N)=S)cc2)cc1", "growth inhibition": "-17.4%"}, {"compound": "CC(NC(=O)CN)C(=O)O", "note": "(stereo not given)", "growth inhibition": "-22.6%"}, {"compound": "NC1CCCCC1N.O=NN1CCCCCC1(P(=O)([O-])[O-])P(=O)([O-])[O-].[Na+].[Pt+2]", "growth inhibition": "-19.3%"}, {"compound": "Clc1ccc2cc(Cl)c3ccccc3c2c1", "growth inhibition": "-20.9%"}, {"compound": "CC1(C)OC2OC(C3CC3)C(O)C2O1", "note": "(stereo not given)", "growth inhibition": "-36.1%"}, {"compound": "CCOC(=O)NCc1cccc2ccccc12", "growth inhibition": "-89.4%"}, {"compound": "CCOC(=O)/C=C/n1c2ccccc2c(=O)c2cc(OC)ccc21", "growth inhibition": "3.6%"}, {"compound": "OC(C/C(=N\\Nc1ccccc1)c1ccc(F)cc1)(C(F)(F)F)C(F)(F)F", "growth inhibition": "97.8% (active)"}, {"compound": "O=C(O)CCCCC1CCCC1", "growth inhibition": "5.25%"}, {"compound": "COc1cccc(CCC(=O)O)c1", "growth inhibition": "31%"}, {"compound": "Cc1ccc(N=C=C(c2ccc(Cl)cc2)c2ccc(Cl)cc2)cc1", "growth inhibition": "60.2%"}, {"compound": "CCC1NC(N=Nc2ccc([N+](=O)[O-])cc2)(P(=O)(OC(C)C)OC(C)C)OC1=O", "note": "(stereo not given)", "growth inhibition": "-15.8%"}, {"compound": "CC1CSC(=S)N1C(=O)N1C(=S)SCC1C", "note": "(stereo not given)", "growth inhibition": "-10.8%"}, {"compound": "CCCC(=O)N(CC)CC", "growth inhibition": "-15%"}, {"compound": "O=C(O)c1cccc2c1C1CCC2c2cccc(C(=O)O)c21", "growth inhibition": "3.05%"}, {"compound": "C(=C(c1ccccc1)c1ccccc1)=C(c1ccccc1)c1ccccc1", "growth inhibition": "-15.4%"}, {"compound": "CC(=O)Oc1cc(Oc2c(OC(C)=O)cc(Oc3c(OC(C)=O)cc(OC(C)=O)c(OC(C)=O)c3OC(C)=O)cc2OC(C)=O)cc(OC(C)=O)c1OC(C)=O", "growth inhibition": "4.5%"}, {"compound": "NC(=O)NC(NC(=O)NC(NC(N)=O)c1ccco1)c1ccco1", "note": "(stereo not given)", "growth inhibition": "6.1%"}, {"compound": "Clc1nc(Cl)c2ncn(C3CCCO3)c2n1", "note": "(stereo not given)", "growth inhibition": "-40%"}, {"compound": "COC(=O)C1CCCCC1C(=O)OC", "note": "(stereo not given)", "growth inhibition": "-16.6%"}, {"compound": "CC(C)(C)NO", "growth inhibition": "3.4%"}, {"compound": "CN1CCN(CCN2C(=O)c3ccccc3C2=O)CC1", "growth inhibition": "-15%"}, {"compound": "COc1cc2ccc3c4cc(OC)c(OCc5ccccc5)cc4cnc3c2cc1OC", "growth inhibition": "18.9%"}, {"compound": "Cc1ccc(O)c(C(=O)c2ccc(Cl)c(Cl)c2)c1", "growth inhibition": "-0.9%"}, {"compound": "CC(C)c1sc([S-])n[n+]1-c1ccccc1", "growth inhibition": "-15.4%"}, {"compound": "Cc1cc(C)[n+](C)c(/C=C/c2ccc([N+](=O)[O-])cc2)n1", "growth inhibition": "27.8%"}, {"compound": "COc1ccc(NC(C)=O)cc1Br", "growth inhibition": "-16.8%"}, {"compound": "Nc1nc(N)nc(-c2ccccc2NC(=O)c2ccccc2N)n1", "growth inhibition": "8.5%"}, {"compound": "CN(C)CCCN(c1nc2cc(Cl)ccc2o1)c1nc2cc(Cl)ccc2o1", "growth inhibition": "52.9%"}, {"compound": "CC(C)=CCCC(C)C=O", "note": "(stereo not given)", "growth inhibition": "4%"}, {"compound": "COc1ccc(Cc2coc3ccccc3c2=O)cc1", "growth inhibition": "4.85%"}, {"compound": "O=C(NCCCl)Nc1cccc2c1CCC2", "growth inhibition": "-47.3%"}, {"compound": "COc1cccc(C2c3cc4c(cc3OC(C)(O)C2C)OCO4)c1OC", "note": "(stereo not given)", "growth inhibition": "13.9%"}]}]}
